# Screens as filed in PubChem BioAssay.
# The list is not random: actives were taken first. Their share in the collection is about 2.9%.
# ZTA DNA inh = ZTA (EBV) inhibition in EBNA-1 counter-screen; P03206; ZTA-DNA binding, fluorescence polarization; inhibition, % at 11 µM; 320,000 compounds, 0.15% hits; in the data active means inhibition above about 33%
# PAFAH2 inh = PAFAH2 (human) inhibition. AID 492956. recombinant PAFAH2, FP-rhodamine activity probe, fluorescence polarization. 340,000 compounds, 0.99% hits. Q99487. inhibition, % at 3.39 µM;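 active means inhibition above the mean over all tested compounds plus 3 SD, cut at about 30% in these data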;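 further: inhibitors block probe labeling of enzyme so polarization drops; 0% = enzyme with DMSO and 100% = wells lacking PAFAH2 protein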
# EBNA-1 inhibitor = blocks EBNA-1 binding to DNA. EBNA-1 DNA binding, fluorescence polarization. inhibition, % at 14.8 µM. 300,000 compounds, 0.34% hits; in the data active means inhibition above about 28%
# PAFAH1B2 FP inh = PAFAH1B2 (human) inhibition. 340,000 compounds, 1.2% hits. P68402. recombinant PAFAH1B2, FP-rhodamine activity probe, fluorescence polarization. inhibition, % at 3.39 µM;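 active means inhibition above the mean of all tested compounds plus 3 SD, cut at about 24% in these data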;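 further: 0% = enzyme with DMSO and 100% = wells lacking PAFAH1B2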
# Target sequence (P68402 whole entry, looked up): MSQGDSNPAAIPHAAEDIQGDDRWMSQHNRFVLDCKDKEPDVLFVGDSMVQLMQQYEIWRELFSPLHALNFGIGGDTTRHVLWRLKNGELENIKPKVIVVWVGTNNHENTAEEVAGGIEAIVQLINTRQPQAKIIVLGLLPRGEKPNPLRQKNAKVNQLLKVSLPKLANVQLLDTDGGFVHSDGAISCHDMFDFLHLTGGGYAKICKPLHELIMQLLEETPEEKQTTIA
# rCAG binder = r(CAG) repeat RNA binding. TO-PRO-1 dye displacement fluorescence. inhibition, % at 3 µM. 370,000 compounds, 1.3% hits. AID 651821;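 active means inhibition above the plate cutoff, the mean of all test compounds on that plate plus 3 SD, cut at about 35% in these data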;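 further: 0% = DMSO alone and 100% = 100 µM mitoxantrone as full dye displacement; higher means more dye released from RNA so lower well fluorescence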
# PAFAH1B3 inh = blocks human PAF acetylhydrolase 1B catalytic subunit 3; Q15102; inhibition, % at 3.39 µM; AID 492972; 340,000 compounds, 0.28% hits; recombinant PAFAH1B3, FP-rhodamine probe, fluorescence polarization;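 active means inhibition above the screen-wide average of all tested compounds plus 3 SD, cut at about 25% in these data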;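 further: 0% = enzyme with DMSO only and 100% = wells lacking PAFAH1B3 protein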
# Target sequence (Q15102 whole entry, looked up): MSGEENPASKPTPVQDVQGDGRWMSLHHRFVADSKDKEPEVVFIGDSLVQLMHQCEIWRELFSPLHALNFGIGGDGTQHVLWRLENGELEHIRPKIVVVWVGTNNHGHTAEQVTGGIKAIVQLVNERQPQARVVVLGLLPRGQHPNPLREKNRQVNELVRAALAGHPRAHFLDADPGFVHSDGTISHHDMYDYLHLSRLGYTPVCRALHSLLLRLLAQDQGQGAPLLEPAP
# An asterisk follows results filed as active; nt = no result given.
SMILES,ZTA DNA inh,PAFAH2 inh,EBNA-1 inhibitor,PAFAH1B2 FP inh,rCAG binder,PAFAH1B3 inh
O=S(=O)(c1ccc(Cl)cc1)N1CCN(CCc2ccccc2)CC1,-12.1,0.9,1.4,27.7*,3.6,12.5
Cc1ccc(OCc2nnc(NC(=O)c3ccco3)s2)cc1,17.7,1.6,-5.9,25.2*,4.7,4.6
CCc1c(-c2ccccc2OC)ncn1Cc1cccc(-c2ccccc2)c1,nt,nt,nt,nt,6.2,nt
COC(=O)c1cc(OC)c(OC)cc1NC(=S)Nc1cccc(Cl)c1,-5.1,-2.9,-1.7,-2.1,6.1,1.9
CCCCCCN1CCN(C2CN(Cc3cn(Cc4ccc(C)cc4)nn3)S(=O)(=O)C2)CC1 (stereo unspecified),nt,nt,nt,nt,-0.9,nt
O=c1[nH]c(CN2CCN(S(=O)(=O)c3ccc(Cl)cc3)CC2)nc2cc(Cl)ccc12,-1.6,1.2,3.5,24.2*,4.0,4.1
C=CCN(CC#Cc1ccc(C(F)(F)F)cc1)CC=C,nt,nt,nt,nt,-0.2,nt
CC(/C=C/c1ccc2c(c1)OCO2)=N\NC(=O)COc1ccccc1C,-4.0,1.2,21.1,2.5,-4.0,1.2
CC1CC(C)CN(C(=O)c2cccc3c2-c2ccccc2C3=O)C1 (stereo unspecified),7.1,4.2,0.3,27.6*,-4.8,6.8
O=C(Nc1cccc(-c2csc(Nc3ccccc3)n2)c1)c1cc([N+](=O)[O-])cc(C(F)(F)F)c1,17.2,-14.3,-0.2,28.1*,18.4,27.2*
NS(=O)(=O)c1cc(C(=O)O)cc(N2CCCC2)c1Oc1ccccc1,-21.6,-1.9,3.1,28.9*,9.9,-1.7
CC(C)CCN1C(=O)c2ccc(C(=O)Nc3cc(C(=O)O)cc(C(=O)O)c3)cc2C1=O,nt,5.8,nt,4.4,30.4,5.8
N#Cc1c(SCC(=O)Nc2cccc(F)c2)sc2c(O)cc(=O)[nH]c12,4.0,14.8,3.8,8.1,60.7*,18.1
CCc1ccc(NC(=O)CSc2nc3ccsc3c(=O)n2CCC(=O)O)cc1,-1.8,-2.7,8.8,-0.7,23.1,5.2
CCN(CC)C(=O)c1ncn2c1C(=O)N[C@@H](C)C2,nt,nt,nt,nt,1.3,nt
Cc1cccc(NC(=O)Cn2cnc3ccc(S(=O)(=O)N4CCC(C)CC4)cc3c2=O)n1,6.8,-1.2,13.9,24.2*,8.2,1.0
Cc1cc2c(cc1C)-n1nnnc1C(N1CCN(C(=O)OCc3ccccc3)CC1)C(=O)N2 (stereo unspecified),nt,nt,nt,nt,4.5,nt
O=C(CSc1n[nH]c(-c2cccnc2)n1)Nc1cccc(Cl)c1,-10.3,-1.3,-3.9,1.8,4.3,8.1
CCCOc1ccc(C(=O)ON=C2CCN(C)CC2)cc1,0.0,77.7*,10.1,4.0,-5.5,-3.5
COc1cc2nc(CN3CCN(S(=O)(=O)c4ccc(Cl)cc4)CC3)[nH]c(=O)c2cc1OC,7.8,6.4,4.7,6.0,-1.5,9.7
CCn1ccc(C(=O)Nc2ccc(S(=O)(=O)Nc3ccccc3OC)cc2)n1,-7.6,nt,-3.0,nt,4.6,nt
CC(C)c1ccc(C(C)NCCS(=O)(=O)c2ccc(Cl)cc2)cc1 (stereo unspecified),2.3,5.4,-2.3,33.6*,-9.6,6.2
Cc1cc(=O)c2c(o1)C(=O)c1occc1C2=O,nt,38.1*,nt,26.1*,25.5,47.2*
CCN(CC(=O)Nc1ccccc1OC)C(=O)CCOc1ccc(C(C)(C)C)cc1,8.0,3.8,-1.9,29.9*,-6.3,-2.3
CCN1CC=C2C(C#N)=C(N)C(C#N)(C#N)C(CCc3ccccc3)C2C1 (stereo unspecified),-10.2,2.5,-10.9,26.1*,-23.9,1.5
COc1ccccc1-c1cc(-c2ccc(O)cc2)nc(N)c1C#N,-4.8,33.0*,-23.2,5.9,3.7,3.4
Cc1ccc(C(=O)c2ccccc2C(=O)OCC(=O)NCCc2ccccc2)cc1,1.5,9.2,-9.7,7.2,-1.3,5.1
CC(C)(C)c1cc(OC(=O)C2CCCC2)ccc1O,13.5,3.8,3.1,92.3*,-4.3,12.5
CC1(CCc2ccccc2)NC(=S)N(c2ccccc2)N1 (stereo unspecified),7.9,6.1,6.4,2.4,0.8,-0.1
COc1c2occc2c(OC)c2c(=O)cc(C)oc12,3.6,-6.0,4.6,3.6,0.0,2.4
